Seven sequences from paper PMC4081100, “A DNA-binding-site landscape and regulatory network analysis for NAC transcription factors in Arabidopsis thaliana” can be followed below.

Experiment in all cases: universal protein binding microarray (PBM); transcription factors of Arabidopsis thaliana; high values mean tight binding
The target of one experiment is T1, GST-ANAC092(1-176) (Arabidopsis thaliana, UniProt Q9FKA0 1-176).
T1 sequence: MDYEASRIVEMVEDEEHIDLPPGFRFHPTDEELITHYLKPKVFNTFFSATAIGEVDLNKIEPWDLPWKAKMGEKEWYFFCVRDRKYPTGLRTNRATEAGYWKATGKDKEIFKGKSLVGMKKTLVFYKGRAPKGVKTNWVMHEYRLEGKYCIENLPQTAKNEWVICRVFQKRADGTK
The note with it: protein: recombinant; tags: GST; chain copies: 2; dsDNA, one strand shown. The procedure, abridged:
(§1)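 Binding is expressed as the normalised enrichment score (E-score). Proteins carrying a GST tag, whether NAC-domain, full-length or DNA-binding-domain forms, were induced in cells, and zinc acetate was added for zinc-finger proteins. After purification on glutathione–Sepharose 4B and quantification by A280 or anti-GST western blot, each was applied in duplicate at 200 to 500 nM final to custom all-10-mer Agilent 4 × 180K arrays made double-stranded by primer extension. Gapped and ungapped 8-mers were scored.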

The next experiment has as its target T2, GST-ANAC019 NAC domain (Arabidopsis thaliana, UniProt Q9C932 14-162).
T2 sequence: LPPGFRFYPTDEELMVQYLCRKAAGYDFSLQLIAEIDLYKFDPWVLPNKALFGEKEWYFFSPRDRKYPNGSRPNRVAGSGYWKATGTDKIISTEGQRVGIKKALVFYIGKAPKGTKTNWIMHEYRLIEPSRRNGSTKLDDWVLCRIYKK
The note with it: protein: recombinant; tags: GST; chain copies: 2; dsDNA, one strand shown. Put shortly: as §1

In the next experiment the target is T3, GST-ANAC055(1-171) (Arabidopsis thaliana, UniProt Q9LDY8 1-171).
T3 sequence: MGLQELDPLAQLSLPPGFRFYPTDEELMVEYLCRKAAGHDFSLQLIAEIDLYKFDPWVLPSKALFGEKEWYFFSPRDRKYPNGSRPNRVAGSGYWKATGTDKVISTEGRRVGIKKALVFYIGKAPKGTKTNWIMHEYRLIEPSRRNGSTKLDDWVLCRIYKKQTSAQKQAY
The note with it: protein: recombinant; tags: GST; chain copies: 2; dsDNA, one strand shown. The procedure, abridged:
as §1

In a further experiment the target is T4, GST-ATAF1 NAC domain (Arabidopsis thaliana, UniProt Q39013 7-158).
T4 sequence: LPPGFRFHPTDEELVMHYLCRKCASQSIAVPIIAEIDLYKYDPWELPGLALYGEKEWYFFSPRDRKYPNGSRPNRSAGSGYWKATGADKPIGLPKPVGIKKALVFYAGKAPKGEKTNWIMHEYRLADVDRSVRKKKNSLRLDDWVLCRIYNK
As to conditions: protein: recombinant; tags: GST; chain copies: 2; dsDNA, one strand shown. The procedure, abridged: as §1

Experiment [1] concerns the target T5, GST-ANAC092(1-285) full length (Arabidopsis thaliana, UniProt Q9FKA0 1-285).
T5 sequence: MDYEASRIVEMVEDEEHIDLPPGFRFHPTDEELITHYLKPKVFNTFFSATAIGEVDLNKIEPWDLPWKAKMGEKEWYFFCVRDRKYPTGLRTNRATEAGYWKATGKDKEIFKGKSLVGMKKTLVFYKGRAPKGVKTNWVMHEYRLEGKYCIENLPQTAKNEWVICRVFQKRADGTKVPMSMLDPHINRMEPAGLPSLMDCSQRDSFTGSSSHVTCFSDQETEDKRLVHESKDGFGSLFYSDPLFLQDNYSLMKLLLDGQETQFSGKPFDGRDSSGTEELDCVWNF
The note with it: protein: recombinant; tags: GST; chain copies: 2; dsDNA, one strand shown. The procedure, abridged:
as §1

The target in another experiment is T6, GST-NAP(1-166) (Arabidopsis thaliana, UniProt O49255 1-166).
T6 sequence: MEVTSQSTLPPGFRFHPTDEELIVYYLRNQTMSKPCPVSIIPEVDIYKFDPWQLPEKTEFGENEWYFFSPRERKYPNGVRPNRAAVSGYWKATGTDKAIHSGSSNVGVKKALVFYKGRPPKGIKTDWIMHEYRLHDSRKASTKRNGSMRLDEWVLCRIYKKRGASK
The note with it: protein: recombinant; tags: GST; chain copies: 2; dsDNA, one strand shown. The procedure, abridged:
as §1

The target in a further experiment is T7, GST-NST2(1-184) (Arabidopsis thaliana, UniProt Q9M274 1-184).
T7 sequence: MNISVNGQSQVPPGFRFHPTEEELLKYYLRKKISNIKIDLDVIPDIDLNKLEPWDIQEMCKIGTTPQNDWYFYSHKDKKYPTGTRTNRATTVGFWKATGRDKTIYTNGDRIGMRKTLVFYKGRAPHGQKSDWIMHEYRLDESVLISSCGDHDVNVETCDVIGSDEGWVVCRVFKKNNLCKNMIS
As to conditions: protein: recombinant; tags: GST; chain copies: 2; dsDNA, one strand shown. Put shortly:
as §1

Another experiment deals with T8, GST-NTL8 NAC domain (Arabidopsis thaliana, UniProt Q9XIN7 14-156).
T8 sequence: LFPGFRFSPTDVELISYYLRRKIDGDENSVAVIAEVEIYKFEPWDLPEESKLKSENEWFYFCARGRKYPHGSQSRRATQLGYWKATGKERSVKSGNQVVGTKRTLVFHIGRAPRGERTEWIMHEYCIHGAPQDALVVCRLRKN
As to conditions: protein: recombinant; tags: GST; chain copies: 2; dsDNA, one strand shown. The procedure, abridged: as §1

The target of another experiment is T9, GST-SND1(1-203) (Arabidopsis thaliana, UniProt Q9LPI7 1-203).
T9 sequence: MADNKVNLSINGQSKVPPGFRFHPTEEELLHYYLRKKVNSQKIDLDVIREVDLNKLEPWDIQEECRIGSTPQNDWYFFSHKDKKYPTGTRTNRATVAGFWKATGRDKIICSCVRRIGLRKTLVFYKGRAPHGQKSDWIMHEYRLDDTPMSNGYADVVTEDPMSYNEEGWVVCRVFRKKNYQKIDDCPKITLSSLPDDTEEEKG
The note with it: protein: recombinant; tags: GST; chain copies: 2; dsDNA, one strand shown. The procedure, abridged: as §1

A further experiment addresses T10, GST-VND3 NAC domain (Arabidopsis thaliana, UniProt Q9FH59 12-162).
T10 sequence: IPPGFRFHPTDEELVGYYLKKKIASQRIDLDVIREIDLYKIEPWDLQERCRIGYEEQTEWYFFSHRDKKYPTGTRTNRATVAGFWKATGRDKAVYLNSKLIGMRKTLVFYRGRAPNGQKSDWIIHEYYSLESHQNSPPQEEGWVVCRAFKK
The note with it: protein: recombinant; tags: GST; chain copies: 2; dsDNA, one strand shown. The procedure, abridged: as §1

The target of a further experiment is T11, GST-VND7 NAC domain (Arabidopsis thaliana, UniProt Q9C8W9 9-158).
T11 sequence: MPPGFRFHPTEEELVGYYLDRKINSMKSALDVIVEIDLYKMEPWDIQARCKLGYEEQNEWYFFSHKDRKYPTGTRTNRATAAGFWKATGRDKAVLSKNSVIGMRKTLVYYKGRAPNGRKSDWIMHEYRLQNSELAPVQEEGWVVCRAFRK
As to conditions: protein: recombinant; tags: GST; chain copies: 2; dsDNA, one strand shown. The procedure, abridged:
as §1

The target of a further experiment is GST-NTL6(1-168) (Arabidopsis thaliana, UniProt Q9SCK6 1-168). As to conditions: protein: recombinant; tags: GST; chain copies: 2; dsDNA, one strand shown. Put shortly: as §1
The target of another experiment is GST-WRKY1(266-371) (Arabidopsis thaliana, UniProt Q9SI37 266-371). The note with it: protein: recombinant; tags: GST; dsDNA, one strand shown. The procedure, abridged:
as §1

Chain of GST-WRKY1(266-371) (Q9SI37 266-371): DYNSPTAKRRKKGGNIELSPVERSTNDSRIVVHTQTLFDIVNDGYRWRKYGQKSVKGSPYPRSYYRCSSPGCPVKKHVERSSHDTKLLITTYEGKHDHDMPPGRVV
Chain of GST-NTL6(1-168) (Q9SCK6 1-168): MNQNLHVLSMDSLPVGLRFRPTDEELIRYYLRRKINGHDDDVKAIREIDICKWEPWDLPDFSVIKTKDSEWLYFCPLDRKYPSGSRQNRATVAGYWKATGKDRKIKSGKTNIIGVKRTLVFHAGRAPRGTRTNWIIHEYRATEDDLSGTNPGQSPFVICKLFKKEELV

Consider CACGACAC, for which the binding signal with GST-ANAC092(1-176) was found to be 0.321 E-score; in the experiment with GST-ANAC019 NAC domain, 0.41 E-score; in the experiment with GST-ANAC055(1-171) it was 0.372 E-score; with GST-ATAF1 NAC domain it was 0.338 E-score; in experiment [1], 0.355 E-score; with GST-NAP(1-166), 0.343 E-score. Moreover, the binding signal is 0.134 E-score in the experiment with GST-NST2(1-184); 0.0614 E-score in the experiment with GST-NTL8 NAC domain; 0.0543 E-score with GST-SND1(1-203); 0.299 E-score in the experiment with GST-VND3 NAC domain; 0.348 E-score with GST-VND7 NAC domain.

For the sequence TTAAGGAA, the binding signal in the experiment with GST-ANAC092(1-176) was determined as 0.11 E-score; in the experiment with GST-NTL6(1-168), 0.48 E-score; with GST-ANAC055(1-171) it was 0.0521 E-score; with GST-ATAF1 NAC domain, 0.0827 E-score; in experiment [1], 0.131 E-score; with GST-NST2(1-184) it was 0.139 E-score. Further, the binding signal with GST-NTL8 NAC domain was 0.293 E-score; in the experiment with GST-SND1(1-203) it was 0.39 E-score; with GST-VND3 NAC domain it was 0.24 E-score; with GST-WRKY1(266-371), 0.0668 E-score.

Turning to CACGCTAC, the binding signal in the experiment with GST-ANAC092(1-176) worked out at 0.46 E-score; in the experiment with GST-ANAC019 NAC domain, 0.167 E-score; with GST-ANAC055(1-171), 0.0982 E-score; with GST-ATAF1 NAC domain, 0.167 E-score; in experiment [1], 0.476 E-score; with GST-NST2(1-184), 0.298 E-score. In addition, the binding signal in the experiment with GST-SND1(1-203) came to 0.441 E-score; with GST-VND3 NAC domain it was 0.0671 E-score; in the experiment with GST-VND7 NAC domain, 0.135 E-score.

Take AAGTCAGA: the binding signal worked out at 0.0562 E-score with GST-ANAC092(1-176); 0.0583 E-score with GST-NTL6(1-168); 0.0582 E-score with GST-ANAC019 NAC domain; 0.073 E-score with GST-ANAC055(1-171); 0.14 E-score in experiment [1]; 0.132 E-score in the experiment with GST-NST2(1-184). In addition, the binding signal with GST-SND1(1-203) is 0.0642 E-score; with GST-VND3 NAC domain, 0.166 E-score; in the experiment with GST-WRKY1(266-371), 0.455 E-score.

Consider CAAAAGTC, for which the binding signal worked out at 0.0755 E-score with GST-ANAC092(1-176); 0.0864 E-score in the experiment with GST-NTL6(1-168); 0.138 E-score with GST-ANAC055(1-171); 0.222 E-score in the experiment with GST-ATAF1 NAC domain; 0.112 E-score in experiment [1]; 0.252 E-score with GST-NST2(1-184). For the same sequence, the binding signal in the experiment with GST-SND1(1-203) is 0.133 E-score; with GST-VND3 NAC domain, 0.141 E-score; in the experiment with GST-WRKY1(266-371), 0.432 E-score.

Take TCACGTAA: the binding signal was found to be 0.443 E-score with GST-ANAC092(1-176); 0.47 E-score with GST-ANAC019 NAC domain; 0.424 E-score in the experiment with GST-ANAC055(1-171); 0.324 E-score with GST-ATAF1 NAC domain; 0.445 E-score in experiment [1]; 0.405 E-score with GST-NAP(1-166). The binding signal came out at 0.269 E-score in the experiment with GST-NST2(1-184); 0.209 E-score with GST-NTL8 NAC domain; 0.326 E-score with GST-SND1(1-203); 0.441 E-score with GST-VND3 NAC domain; 0.44 E-score with GST-VND7 NAC domain.

As for AAGGTCAA, the binding signal with GST-ANAC092(1-176) turned out to be 0.138 E-score; in the experiment with GST-NTL6(1-168) it was 0.252 E-score; with GST-ANAC055(1-171) it was 0.106 E-score; in the experiment with GST-ATAF1 NAC domain it was 0.146 E-score; in experiment [1] it was 0.0845 E-score; with GST-NST2(1-184), 0.0822 E-score. In addition, the binding signal came out at 0.0854 E-score with GST-NTL8 NAC domain, 0.144 E-score in the experiment with GST-SND1(1-203), 0.101 E-score with GST-VND3 NAC domain and 0.484 E-score with GST-WRKY1(266-371).
